# Results published in the supplement of paper PMC8728848.
# Many of the other results were omitted from the sample, so the strongest signals are more common in it than they were.
# B1: EUL D1A (Oryza sativa) (protein)
# chain: MFGFGHHHNQAPAAPSDPNQIFKIFCRANENYCLTVRDSAVVLAPVNPKDEHQHWFKDMRFSTKVKDGEGMPAFALVNKATGLAVKHSLGQSHPVKLVPFNPEYEDASVLWTESKDVGKGFRCIRMVNNTRLNLDAFHGDKDHGGVRDGTTVVLWEWCKGDNQSWKILPWGPEAHSSSPGAATACTIGGVPVHTVRVFSAAGEDYCLTVRNGTACLAPKNPRDDYQHWIKDMRHSNKIRDEEGYPAFALVNKVTGEAIKHSTGQGHPVKLVPYNPEYQDESVLWTESKDVGKGFRCIRMVNNIYLNFDAFHGDKDHGGIHDGTEIVLWKWCEGDNQRWKILPWILEQKLISEEDLNSAVDHHHHHH
# Tests used:
# Experiment in all cases: glycan array binding signal (z-score within array); higher = stronger binding
# Conditions in all cases: glycan notation: IUPAC condensed, linker removed
# [1] = biological target: GlcNAc(b1-4)Gal(b1-4)GlcNAc
# In short: (§1)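 Arrays were curated from the Consortium for Functional Glycomics database, 3228 in total, and kept only where the protein sequence was available. Binding is expressed as a within-array Z-score. This score was averaged across arrays of the same protein sequence at different concentrations or buffers and across linkers, and negative values can be read as non-binding.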
# [2] = biological target: GlcNAc(b1-4)GlcNAc(b1-4)GlcNAc(b1-4)GlcNAc(b1-4)GlcNAc
# In short: as §1
# [3] = biological target: Man(a1-2)Man(a1-6)[Man(a1-3)]Man(a1-6)[Man(a1-2)Man(a1-2)Man(a1-3)]Man
# In short: as §1
# [4] = biological target: Man(a1-3)[Man(a1-6)]Man(a1-6)[Man(a1-3)]Man
# In short: as §1
# [5] = biological target: Neu5Ac(a2-3)Gal(b1-3)GalNAc
# In short: as §1
# [6] = biological target: Neu5Ac(a2-3)Gal(b1-3)GalNAc6S
# In short: as §1
# [7] = biological target: Neu5Ac(a2-3)Gal(b1-3)GlcNAc(b1-6)GalNAc
# In short: as §1
# [8] = biological target: Neu5Ac(a2-3)Gal(b1-4)GlcNAc(b1-6)[Neu5Ac(a2-3)Gal(b1-3)]GalNAc
# In short: as §1
# [9] = biological target: Neu5Ac(a2-3)Gal6S(b1-4)[Fuc(a1-3)]GlcNAc
# In short: as §1
# [10] = biological target: Neu5Ac(a2-6)Gal(b1-4)GlcNAc(b1-2)Man(a1-6)[GlcNAc(b1-2)Man(a1-3)]Man(b1-4)GlcNAc(b1-4)GlcNAc
# In short: as §1
# [11] = biological target: Neu5Ac(a2-6)Gal(b1-4)GlcNAc(b1-6)[Gal(b1-3)]GalNAc
# In short: as §1
# [12] = biological target: Neu5Ac(a2-8)Neu5Ac(a2-3)Gal(b1-3)GalNAc(b1-4)[Neu5Ac(a2-8)Neu5Ac(a2-3)]Gal(b1-4)Glc
# In short: as §1
# [13] = biological target: Neu5Ac9Ac(a2-3)Gal(b1-3)GlcNAc
# In short: as §1
# [14] = biological target: Neu5Ac9Ac(a2-6)Gal(b1-4)GlcNAc
# In short: as §1
# [15] = biological target: Neu5Gc(a2-3)Gal(b1-3)[Fuc(a1-4)]GlcNAc
# In short: as §1
# [16] = biological target: Neu5Gc(a2-8)Neu5Gc(a2-6)Gal(b1-4)GlcNAc
# In short: as §1
binder,measurement,setting,value
B1,glycan array binding signal (z-score),[1],-1.13
same,glycan array binding signal (z-score),[2],0.586
same,glycan array binding signal (z-score),[3],2.83
same,glycan array binding signal (z-score),[4],-0.067
same,glycan array binding signal (z-score),[5],-0.87
same,glycan array binding signal (z-score),[6],2.32
same,glycan array binding signal (z-score),[7],-1.15
same,glycan array binding signal (z-score),[8],2.69
same,glycan array binding signal (z-score),[9],-0.714
same,glycan array binding signal (z-score),[10],1.83
same,glycan array binding signal (z-score),[11],-0.319
same,glycan array binding signal (z-score),[12],0.293
same,glycan array binding signal (z-score),[13],-0.59
same,glycan array binding signal (z-score),[14],-0.088
same,glycan array binding signal (z-score),[15],0.008
same,glycan array binding signal (z-score),[16],-0.137
